Structures are written as SMILES. Where “and” joins values, the source holds several entries; their conditions need not be identical. Equal entries are not always repeated. Structures can show the parent of a compound that is named as a salt.

The assay concerns LASCPC-01. Briefly: cell viability relative to DMSO control (fraction); higher = less growth inhibition (more viable cells). The conditions noted are these: 2 µM; 72 h. The method, then:
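High-throughput single-dose screen in the LASCPC-01 NEPC cell line in 384-well plates. Cells were treated with each compound at 2 µM for 72 h, and viability was read by CellTiter-Glo luminescence. Values are normalised to the DMSO control (compound/DMSO) from three replicates; only the 5-HT-related subset of the 7315-compound library is given.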
Compound `COc1cc2c(cc1OC)[C@@H]1Cc3ccc(OC)c(OC)c3CN1CC2` [Rotundine] yielded a cell viability of 1.05.
On to `COCCCN1CCC(NC(=O)c2cc(Cl)c(N)c3c2OCC3)CC1` [Prucalopride], for which the cell viability is 0.922.
Next, `O=C1Cc2cc(CCN3CCN(c4nsc5ccccc45)CC3)c(Cl)cc2N1` [Ziprasidone]: 0.987.
Take `O=C(c1ccc(F)cc1)C1CCN(CCn2c(=O)[nH]c3ccccc3c2=O)CC1` [Ketanserin tartrate]: the cell viability was 0.737.
The same measure for `Cc1nc2n(c(=O)c1CCN1CCC(c3noc4cc(F)ccc34)CC1)CCCC2` [Risperidone]: 0.99.
In turn, `N#Cc1ccc2[nH]cc(CCCCN3CCN(c4ccc5oc(C(N)=O)cc5c4)CC3)c2c1` [Vilazodone HCl] returned a cell viability of 0.916.
The same measure for `CSc1ccc2c(c1)C(N1CCN(C)CC1)Cc1ccccc1S2` (stereo not given) [Methiothepin mesylate]: 1.03; for `O=c1c(-c2ccc(O)cc2)coc2c([C@@H]3O[C@H](CO)[C@@H](O)[C@H](O)[C@H]3O)c(O)ccc12` [Puerarin]: 0.989; for `O=C1c2cccc3c2[C@H](CCC3)CN1[C@@H]1CN2CCC1CC2` [Palonosetron hydrochloride]: 0.935.
Next, `Cc1cc(NC(=O)Nc2ccc3c(ccn3C)c2)sn1`: 0.944.
The same measure for `CN(C)CCCC1(c2ccc(F)cc2)OCc2cc(C#N)ccc21` (stereo not given) [Citalopram hydrobromide]: 1.06; for `c1ccc2c(c1)CC(N1CCN(c3cccc4c3OCCO4)CC1)C2`: 0.835; for `Cn1c(=O)cnn(CCCCN2CCN(c3ncccn3)CC2)c1=O` [Eptapirone]: 0.947.
For `COc1ccccc1N1CCN(CCCNc2cc(=O)n(C)c(=O)n2C)CC1` [Urapidil], the cell viability was 1.18.
The same measure for `CNCC[C@@H](Oc1ccccc1C)c1ccccc1` [Atomoxetine HCl]: 1.02.
Compound `O=C1CC2(CCCC2)CC(=O)N1CCCCN1CCN(c2ncccn2)CC1` [Buspirone HCl] had a cell viability of 1.02.
Next, `CN1CCN(c2cc3c(nn2)Oc2ccccc2N3C)CC1` [Azaphen]: 0.951; `Clc1ccc2c(c1)N=C(N1CCNCC1)c1ccccc1N2` [N-Desmethylclozapine]: 0.907.
Next, `COc1ccccc1N1CCN(CCN(C(=O)C2CCCCC2)c2ccccn2)CC1`: 0.987 and 1.03.
Next, `O=C(O)Cc1c[nH]c2ccc(O)cc12` [5-Hydroxyindolacetic acid]: 0.928.
For the compound `CN1CCN2c3ccccc3Cc3ccccc3C2C1` (stereo not given) [Mianserin hydrochloride], the cell viability is 1.04.
The same measure for `O=C1[C@@H]2[C@H]3CC[C@H](C3)[C@@H]2C(=O)N1CCCCN1CCN(c2ncccn2)CC1` [Tandospirone citrate]: 0.477; for `COc1ccc2cc(Br)ccc2c1` [2-Bromo-6-methoxynaphthalene]: 0.899; for `CN1CC2c3ccccc3Oc3ccc(Cl)cc3C2C1` (stereo not given) [Asenapine Maleate]: 1.1.
The same measure for `CC1(C)C(=O)N(CCN2CCC(C(=O)c3ccc(F)cc3)CC2)c2ccccc21` [LY-310,762 hydrochloride]: 0.89; for `Cc1nccn1CC1CCc2c(c3ccccc3n2C)C1=O` (stereo not given) [Ondansetron HCl]: 1.03.
Regarding `CCCCCNC(=N)N/N=C/c1c[nH]c2ccc(OC)cc12` [Tegaserod maleate], the cell viability was determined as 0.531.
The compound `COc1ccccc1N1CCN(CCCNc2cc(=O)n(C)c(=O)n2C)CC1` [Urapidil HCl] displayed a cell viability of 0.425.
`COc1cccc([C@H](O)C2CCN(CCc3ccc(F)cc3)CC2)c1OC` [Volinanserin] showed a cell viability of 1.06.
In the case of `CCc1nn(CCCN2CCN(c3cccc(Cl)c3)CC2)c(=O)n1CCOc1ccccc1` [Nefazodone hydrochloride], the cell viability stood at 1.03.
The same measure for `COc1ccc(NC(=O)Nc2ccc(F)cc2F)cc1-c1c(Br)cnn1C` [Nelotanserin]: 1.09; for `COc1ccccc1N1CCN(CCN(C(=O)c2ccc(F)cc2)c2ccccn2)CC1` [p-MPPF dihydrochloride]: 0.362; for `CN(C)CC(c1ccc(O)cc1)C1(O)CCCCC1` (stereo not given) [Desvenlafaxine Succinate]: 0.883.
Next, `O=C(O[C@@H]1C[C@@H]2C[C@H]3C[C@H](C1)N2CC3=O)c1c[nH]c2ccccc12` [Dolasetron mesylate hydrate]: 1.07; `Fc1ccc2c(CCNCc3cccc(OCC(F)(F)C(F)F)c3)c[nH]c2c1` [idalopirdine]: 0.923; `Cn1cc(C(=O)OCC2CCN(CCNS(C)(=O)=O)CC2)c2ccccc21`: 0.959.
The same measure for `NC(N)=NC(N)=Nc1cccc(Cl)c1` [1-(m-Chlorophenyl)-biguanide hydrochloride]: 1.03.
Take `CN1CCC(=C2c3ccccc3CCc3sccc32)CC1` [Pizotifen]: the cell viability was determined as 0.586.
The same measure for `CCN(CC)CCOC(=O)C(Cc1cccc2ccccc12)CC1CCCO1` (stereo not given) [Nafronyl oxalate]: 1.07; for `CN(C)CCC[C@@]1(c2ccc(F)cc2)OCc2cc(C#N)ccc21` [Escitalopram Oxalate]: 0.982.
